Results as given in PubChem BioAssay AID1159580 (chemical genetic matrix, 2015).
Hit rate of the full screen: of about 5,500 compounds, about 2,000 (36%) were called active. Roughly 18% stayed inconclusive and do not appear here. Rule as the data show it: active = normalized growth mostly below about 0.91 (no sharp cut-off); inconclusive = no clear call, values can overlap the other calls; inactive = mostly above about 0.92. The list shows a part of the results.

Assay: chemical genetic growth profiling, strain panel (AID 1159580);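 also: tested at 20 µM; growth read once vehicle control cultures reached saturation at 30 °C; 1 = growth at the plate median or of vehicle wells; lower values mean less growth of the strain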
Conditions: growth OD

Measured: normalized growth

C[C@@H]1CC[C@H]2[C@@H](C)C(O)O[C@@H]3O[C@@]4(C)CC[C@@H]1[C@]32OO4 (some centres not stated)
active: S. cerevisiae deletion strains, locus YJR075W, strain HOC1, active compounds read low 0.166 | S. cerevisiae deletion strains, locus YKL009W, strain mrt4, active compounds read low 0.649 | S. cerevisiae deletion strains, locus YKL068W, active compounds read low 0.775 | S. cerevisiae deletion strains, locus YKL085W, strain MDH1 (second series), active compounds read low 0.363 | S. cerevisiae deletion strains, locus YKL085W, strain MDH1, active compounds read low 0.363 | S. cerevisiae deletion strains, locus YKL160W, strain elf1, active compounds read low 0.336 | S. cerevisiae deletion strains, locus YKL190W, strain CNB1, active compounds read low 0.231 | S. cerevisiae deletion strains, locus YKR001C, strain vps1, active compounds read low 0.587 | S. cerevisiae deletion strains, locus YKR026C, strain gcn3, active compounds read low 0.407 | S. cerevisiae deletion strains, locus YKR091W, strain srl3, active compounds read low 0.329 | S. cerevisiae deletion strains, locus YLL001W, strain dnm1, active compounds read low 0.233 | S. cerevisiae deletion strains, locus YLL026W, active compounds read low 0.243 | S. cerevisiae deletion strains, locus YLL041C, strain sdh2, active compounds read low 0.3 | S. cerevisiae deletion strains, locus YLR027C, strain aat2, active compounds read low 0.261 | S. cerevisiae deletion strains, locus YLR039C, strain RIC1, active compounds read low 0.33 | S. cerevisiae deletion strains, locus YLR058C, strain SHM2, active compounds read low 0.403 | S. cerevisiae deletion strains, locus YLR102C, strain apc9, active compounds read low 0.419 | S. cerevisiae deletion strains, locus YLR113W, strain HOG1, active compounds read low 0.323 | S. cerevisiae deletion strains, locus YLR221C, strain rsa3, active compounds read low 0.204 | S. cerevisiae deletion strains, locus YLR258W, strain gsy2, active compounds read low 0.279 | S. cerevisiae deletion strains, locus YLR262C, strain YPT6 (second series), active compounds read low 0.322 | S. cerevisiae deletion strains, locus YLR262C, strain YPT6, active compounds read low 0.486 | S. cerevisiae deletion strains, locus YLR268W, strain sec22, active compounds read low 0.248 | S. cerevisiae deletion strains, locus YLR320W, strain mms22, active compounds read low 0.236 | S. cerevisiae deletion strains, locus YLR330W, strain CHS5, active compounds read low 0.307 | S. cerevisiae deletion strains, locus YLR342W, strain FKS1 (second series), active compounds read low 0.483 | S. cerevisiae deletion strains, locus YLR342W, strain FKS1, active compounds read low 0.563 | S. cerevisiae deletion strains, locus YLR357W, strain rsc2, active compounds read low 0.358 | S. cerevisiae deletion strains, locus YLR370C, strain arc18, active compounds read low 0.384 | S. cerevisiae deletion strains, locus YLR371W, strain rom2, active compounds read low 0.528 | S. cerevisiae deletion strains, locus YLR384C, strain iki3, active compounds read low 0.771 | S. cerevisiae deletion strains, locus YLR418C, strain cdc73, active compounds read low 0.254 | S. cerevisiae deletion strains, locus YML016C, strain PPZ1, active compounds read low 0.214 | S. cerevisiae deletion strains, locus YML032C, strain rad52, active compounds read low 0.367 | S. cerevisiae deletion strains, locus YML120C, strain ndi1, active compounds read low 0.29 | S. cerevisiae deletion strains, locus YML124C, strain tub3, active compounds read low 0.421 | S. cerevisiae deletion strains, locus YMR058W, strain fet3, active compounds read low 0.361 | S. cerevisiae deletion strains, locus YMR078C, strain ctf18, active compounds read low 0.401 | S. cerevisiae deletion strains, locus YMR125W, strain sto1, active compounds read low 0.462 | S. cerevisiae deletion strains, locus YMR129W, active compounds read low 0.266 | S. cerevisiae deletion strains, locus YMR205C, strain PFK2, active compounds read low 0.366 | S. cerevisiae deletion strains, locus YMR223W, strain ubp8, active compounds read low 0.31 | S. cerevisiae deletion strains, locus YMR231W, strain pep5, active compounds read low 0.84 | S. cerevisiae deletion strains, locus YMR263W, strain SAP30, active compounds read low 0.47 | S. cerevisiae deletion strains, locus YNL067W, strain RPL9B, active compounds read low 0.288 | S. cerevisiae deletion strains, locus YNL071W, strain lat1, active compounds read low 0.167 | S. cerevisiae deletion strains, locus YNL128W, strain TEP1, active compounds read low 0.167 | S. cerevisiae deletion strains, locus YNL153C, strain GIM3, active compounds read low 0.285 | S. cerevisiae deletion strains, locus YNL183C, strain NPR1, active compounds read low 0.266 | S. cerevisiae deletion strains, locus YNL209W, strain ssb2, active compounds read low 0.195 | S. cerevisiae deletion strains, locus YNL233W, strain BNI4, active compounds read low 0.292 | S. cerevisiae deletion strains, locus YNL248C, strain rpa49, active compounds read low 0.384 | S. cerevisiae deletion strains, locus YNL250W, strain rad50, active compounds read low 0.508 | S. cerevisiae deletion strains, locus YNL271C, strain bni1, active compounds read low 0.505 | S. cerevisiae deletion strains, locus YNL298W, strain CLA4, active compounds read low 0.298 | S. cerevisiae deletion strains, locus YNL307C, strain MCK1, active compounds read low 0.125 | S. cerevisiae deletion strains, locus YNL322C, strain KRE1 (second series), active compounds read low 0.493 | S. cerevisiae deletion strains, locus YNL322C, strain KRE1, active compounds read low 0.349 | S. cerevisiae deletion strains, locus YNR049C, strain mso1, active compounds read low 0.412 | S. cerevisiae deletion strains, locus YNR052C, strain pop2, active compounds read low 0.788 | S. cerevisiae deletion strains, locus YOL006C, strain TOP1, active compounds read low 0.16 | S. cerevisiae deletion strains, locus YOL147C, strain pex11, active compounds read low 0.256 | S. cerevisiae deletion strains, locus YOR001W, strain rrp6, active compounds read low 0.287 | S. cerevisiae deletion strains, locus YOR061W, strain CKA2, active compounds read low 0.475 | S. cerevisiae deletion strains, locus YOR069W, strain VPS5, active compounds read low 0.564 | S. cerevisiae deletion strains, locus YOR070C, strain gyp1, active compounds read low 0.277 | S. cerevisiae deletion strains, locus YOR080W, strain dia2, active compounds read low 0.431 | S. cerevisiae deletion strains, locus YOR083W, strain WHI5, active compounds read low 0.3 | S. cerevisiae deletion strains, locus YOR106W, strain vam3, active compounds read low 0.288 | S. cerevisiae deletion strains, locus YOR136W, strain idh2, active compounds read low 0.321 | S. cerevisiae deletion strains, locus YOR144C, strain elg1, active compounds read low 0.449 | S. cerevisiae deletion strains, locus YOR184W, strain ser1, active compounds read low 0.131 | S. cerevisiae deletion strains, locus YOR231W, strain MKK1, active compounds read low 0.37 | S. cerevisiae deletion strains, locus YOR265W, strain rbl2, active compounds read low 0.327 | S. cerevisiae deletion strains, locus YOR270C, strain vph1, active compounds read low 0.187 | S. cerevisiae deletion strains, locus YOR290C, strain snf2, active compounds read low 0.302 | S. cerevisiae deletion strains, locus YOR316C, strain cot1, active compounds read low 0.433 | S. cerevisiae deletion strains, locus YPL051W, strain arl3, active compounds read low 0.374 | S. cerevisiae deletion strains, locus YPL055C, strain LGE1, active compounds read low 0.331 | S. cerevisiae deletion strains, locus YPL078C, strain atp4, active compounds read low 0.248 | S. cerevisiae deletion strains, locus YPL106C, strain sse1, active compounds read low 0.263 | S. cerevisiae deletion strains, locus YPL240C, strain hsp82, active compounds read low 0.313 | S. cerevisiae deletion strains, locus YPL241C, strain CIN2, active compounds read low 0.323 | S. cerevisiae deletion strains, locus YPL256C, strain CLN2, active compounds read low 0.419 | S. cerevisiae deletion strains, locus YPR119W, strain clb2, active compounds read low 0.424 | S. cerevisiae deletion strains, locus YPR141C, strain kar3, active compounds read low 0.494 | S. cerevisiae deletion strains, locus YPR163C, strain tif3, active compounds read low 0.314 | S. cerevisiae deletion strains, locus YPR167C, strain met16, active compounds read low 0.386 | S. cerevisiae deletion strains, strain wtn01, active compounds read low 0.249 | S. cerevisiae strains, strain wild type, active compounds read low 0.27
inactive: S. cerevisiae deletion strains, locus YMR307W, strain GAS1, active compounds read low 0.661 | S. cerevisiae deletion strains, locus YOL012C, strain htz1 0.255
